# The list is not random: actives were taken first. Their share in the collection is about 3.5%.
# ERb SRC1 inh = blocks coactivator binding to human estrogen receptor beta; Q92731; TR-FRET ER-beta LBD / SRC1-Cy5 peptide binding; receptor agonist-loaded with 1 µM estradiol; inhibition, % at 25.6 µM; actives 1.3% (n = 86,000);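 active = compounds whose percent inhibition of the receptor-coactivator binding signal exceeds about 50% in the single-dose screen, limit read from the data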;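 note: 0% = receptor plus peptide wells without compound and 100% = peptide-only wells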
# CD11b adhes enh = CD11b/CD18-fibrinogen binding enhancement. K562 CD11b/CD18 adhesion to fibrinogen, ATPlite luminescence. activation, % at 10 µM. actives 0.07% (n = 93,000). AID 1499;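 active = 10 µM primary screen giving 50% or more activity, confirmed by 40% or more on retest at that dose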
# Target sequence (P05107 whole entry, looked up, other chains not shown): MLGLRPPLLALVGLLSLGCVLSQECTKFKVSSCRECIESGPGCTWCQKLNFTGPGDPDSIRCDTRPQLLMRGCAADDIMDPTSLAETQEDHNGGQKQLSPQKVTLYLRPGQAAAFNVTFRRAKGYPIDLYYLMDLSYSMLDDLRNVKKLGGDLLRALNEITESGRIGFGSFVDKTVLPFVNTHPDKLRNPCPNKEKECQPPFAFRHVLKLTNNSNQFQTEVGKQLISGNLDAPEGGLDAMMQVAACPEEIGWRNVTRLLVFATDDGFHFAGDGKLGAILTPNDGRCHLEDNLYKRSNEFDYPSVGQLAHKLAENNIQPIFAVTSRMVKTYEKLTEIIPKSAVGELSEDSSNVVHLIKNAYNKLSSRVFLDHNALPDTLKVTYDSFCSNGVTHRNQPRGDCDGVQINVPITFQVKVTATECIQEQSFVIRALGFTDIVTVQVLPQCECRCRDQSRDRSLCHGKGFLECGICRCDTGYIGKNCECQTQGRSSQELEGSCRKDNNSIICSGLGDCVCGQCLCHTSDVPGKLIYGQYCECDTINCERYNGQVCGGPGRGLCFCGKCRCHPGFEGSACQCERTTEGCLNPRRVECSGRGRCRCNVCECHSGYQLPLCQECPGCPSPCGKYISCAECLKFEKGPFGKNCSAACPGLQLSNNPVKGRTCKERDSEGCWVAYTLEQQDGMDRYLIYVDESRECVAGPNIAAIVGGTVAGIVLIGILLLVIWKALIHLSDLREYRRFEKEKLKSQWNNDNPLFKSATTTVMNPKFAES
# ERa SRC1 pot = ER-alpha (human) coactivator binding potentiation | P03372 | TR-FRET ERalpha-LBD/SRC-Cy5 coactivator binding, 2 h; 100 = basal binding, no effect | coactivator binding (% of control), % at 25.6 µM | actives 1.3% (n = 86,000) | AID 639; in the data active = activity above about 200%;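 note: binding measured in presence of low estradiol as agonist stimulus; 0% = peptide alone without receptor and 100% = receptor with peptide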
# FAK blocker = blocks human focal adhesion kinase activity; AID 727; biochemical FAK kinase activity assay; inhibition, %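 (tested at 7 µM)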; Q05397; actives 0.84% (n = 97,000); in the data active = inhibition above about 19%;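 note: 0% = DMSO and 100% = reference compound high control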
# Mac1 fbg inh = inhibitors of human CD11b/CD18 binding to fibrinogen | K562 CD11b/CD18 adhesion to fibrinogen, ATPlite luminescence; Mn2+ added to activate the integrin | inhibition, % at 10 µM | actives 0.54% (n = 93,000) | P05107+P11215;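 active = primary inhibition of 50% or more at 10 µM, then 40% or more on retest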
# ERa SRC1 inh = blocks coactivator binding to human estrogen receptor alpha. inhibition, % at 25.6 µM. TR-FRET ER-alpha LBD / SRC-1 peptide, estradiol-bound. P03372. actives 1.7% (n = 86,000); in the data active = inhibition above about 50%;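 note: 0% = receptor plus peptide control and 100% = peptide only without receptor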
# Active calls of the source: *; · = no result given; [ ] = another dose, or the depositor's remark.
SMILES,ERb SRC1 inh,CD11b adhes enh,ERa SRC1 pot,FAK blocker,Mac1 fbg inh,ERa SRC1 inh
CCCS(=O)(=O)NCCc1cc2cc(C)c(C)cc2[nH]c1=O,-4,·,105,8,·,-4
Cc1sc2ncnc(NCC3COc4ccccc4O3)c2c1C (stereo not given),·,-9,·,·,100*,·
O=C(C1=NN(c2ccccc2)C2C(=O)N(c3ccccc3Cl)C(=O)C12)c1ccccc1 (stereo not given),·,11,·,·,6,·
O=C(Nc1cccc(Cl)c1)Nc1cccc(Cl)c1,5,·,108,1,·,2
Cc1oc(-c2ccccc2Cl)cc1-c1nn2c(-c3ccco3)nnc2s1,52*[fluorescence artefact?],30,166,·,-4,58*
CCOc1ccc(-c2nnc3sc(-c4c(OC)cccc4OC)nn23)cc1,31,·,185,6,·,35
COc1ccc(-c2oc(NC(=O)CCl)c(C#N)c2-c2ccc(OC)cc2)cc1,55*[fluorescence artefact?],4,56,0,-25,7
CCC(=O)Nc1cc(-c2nn(C)c(=O)c3ccccc23)ccc1OC,·,0,·,-1,6,·
Cc1ccccc1NC(=O)CSc1nnc(-c2ccccc2)n1-c1ccccc1,-5,·,402*[fluorescence artefact?],-3,·,1
COc1ccc(-c2c(C#N)c(SCC(=O)Nc3ccccc3)nc3c2CCCC3)cc1,28,·,147,0,·,14
COc1ccc(C(=O)N2CCCN(C)CC2)cc1S(=O)(=O)N1CCCc2ccccc21,-11,-3,225*,·,-6,-13
CC(C)Sc1nc2c(cnn2-c2ccccc2)c(=O)[nH]1,1,0,106,·,1,2
CCOCc1nnc(NC(=O)COC)s1,0,-5,101,·,-2,0
Cc1ccc(CN2C(=O)CCC2C(=O)NCc2ccc3c(c2)OCO3)cc1 (stereo not given),-9,·,121,-3,·,11
Cc1cc(C)c2c(=O)[nH]n(C(C)C)c2n1,-17,-1,295*,·,1,-20
CN(c1ccccc1C(=O)O)S(=O)(=O)c1ccc2c3c(cccc13)C(=O)N2,62*,·,31,7,·,57*
Cn1c(SCC(=O)Nc2ccccc2F)nnc1-c1cc2ccccc2o1,6,-4,597*[fluorescence artefact?],0,-22,-40
O=C(/C=C/c1c(Cl)cccc1Cl)Nc1ccncc1,·,0,·,3,7,·
COCCn1nnnc1CN(CCc1ccc(OC)c(OC)c1)Cc1cc2ccc(C)cc2[nH]c1=O,1,-2,111,-1,14,-12
COc1ccccc1-c1nc2s/c(=C\c3cccs3)c(=O)n2n1,39,1,43,·,-12,67*[fluorescence artefact?]
CCCS(=O)(=O)N1CCC(C(=O)NCCc2ccccc2)CC1,·,-4,·,-2,-1,·
O=C(Nc1ccc2oc(-c3ccccc3)nc2c1)c1cccnc1,3,2,119,-2,-13,6
O=C1CC(c2ccc(F)cc2)Cc2nc(NCC3CCCO3)ncc21 (stereo not given),-10,6,93,1,18,60*
CCn1c2ccccc2c2nc3cc(S(=O)(=O)N4CCOCC4)ccc3nc21,-2,-4,94,-2,57*,-7
COc1cc(C(=O)Nc2nnc(-c3sccc3C)s2)cc(OC)c1OC,31,19,476*,1,0,32
SMILES,ERb SRC1 inh,CD11b adhes enh,ERa SRC1 pot,FAK blocker,Mac1 fbg inh,ERa SRC1 inh
COc1ccc(/C=N/N2C(=O)CSC2=S)cc1,1,-1,102,-1,8,-7
Nc1c(NC2CCCCC2)c2ccccc2oc1=O,-7,-3,99,0,-10,-9
Nn1c(SCC(=O)NC2CCCCC2)nnc1-c1ccc(Cl)cc1,23,·,83,-3,·,5
COc1ccc(-c2nc3cc(NC(=O)c4ccc5c(c4)OCO5)ccc3o2)cc1,44,32,412*[fluorescence artefact?],9,5,40
Cc1nc2sccn2c1-c1nc(-c2cc3ccccc3o2)cs1,28,-1,90,-2,8,61*
CC(C)(C)c1ccc(-c2csc(NNC3=NCCCCC3)n2)cc1,·,-5,·,2,89*,·
COC(=O)c1cn(NC(=O)c2cc(OC)c(OC)c(OC)c2)c(=O)c2ccccc12,17,·,92,2,·,58*[fluorescence artefact?]
CC1(C)Cc2c(c(N3CCOCC3)nc3sc4c(=O)[nH]cnc4c23)CS1,55*[fluorescence artefact?],-2,83,-4,-19,30
O=C(CCn1nc(-c2ccc(Cl)cc2)ccc1=O)NCCCN1CCCCCC1,31,46,99,3,-1,74*[fluorescence artefact?]
C=CCc1cccc(/C=N/n2cnnc2)c1O,·,3,·,0,-50,·
Cc1nc2c(sc3nc4c(cc32)COC(C)(C)C4)c(=O)n1CC(=O)NCc1ccco1,24,·,78,0,·,13
Cc1cccc(-n2c(O)c(C=NCCCN3CCOCC3)c3ccccc3c2=O)c1,0,1,120,1,34,-5
CN(C)c1ccc(/C=c2\sc3nc(-c4ccccc4)nn3c2=O)cc1,34,·,52,-4,·,69*[fluorescence artefact?]
COc1nc2cc(C)ccc2cc1-c1noc(-c2cccnc2)n1,41,4,189,·,12,50*[fluorescence artefact?]
COc1ccc(CCNc2nc(-c3cccnc3)cs2)cc1OC,·,·,·,5,·,·
COc1cccc(N2CCN(c3c4c(nc5ncnn35)CCC4)CC2)c1,4,-5,122,-2,51*,-7
CN1c2ccccc2C(O)=C(C(=S)Nc2ccc(F)c(Cl)c2)S1(=O)=O,·,-10,·,-1,84*,·
Cc1cc(S(=O)(=O)N(Cc2ccccc2)Cc2ccc(N(C)C)cc2)ccc1-n1cnnn1,14,·,211*,·,·,14
Cc1nnc2sc(-c3ccc(NC(=O)c4cccnc4)cc3)nn12,-1,·,81,-1,·,3
Cc1ccc(C)c(N(CC(=O)NC2CCCC2)C(=O)c2oc(C(C)(C)C)cc2C)c1,·,6,·,9,46,·
CCN(CC)C(=O)c1c[nH]c2ccc(S(=O)(=O)Nc3cc(C)cc(C)c3)cc2c1=O,24,·,26,4,·,56*
CSc1nc(N2CCOCC2)c2c3c(sc2n1)CCC3,62*[fluorescence artefact?],4,78,1,15,18
O=C(Nc1ccccc1N1CCOCC1)c1ccc2c(c1)C(=O)N(Cc1ccncc1)C2=O,39,0,15,6,-1,63*[fluorescence artefact?]
CCC1(CC)C(=O)N=C2c3ccccc3C(=O)N21,-8,-2,113,·,-3,-9
Cn1c(=O)oc2cc(S(=O)(=O)Nc3ccc4c(c3)OCO4)ccc21,45,27,51,11,0,57*[fluorescence artefact?]
NC(=O)c1ccsc1NC(=O)c1cccs1,2,·,114,28*,·,0
CN1C(=O)c2ccccc2C(C(=O)NCC2CCCO2)C1c1c[nH]c2ccccc12 (stereo not given),81*[fluorescence artefact?],5,97,0,-14,-6
